This passage reports Inhibition results from ChEMBL document CHEMBL1157539, “Thousands of chemical starting points for antimalarial lead identification” (Nature, 2010).

Holding throughout (assay type): functional
Experiment [1] deals with Plasmodium falciparum. Briefly: GSK_TCMDC: Inhibition of Plasmodium falciparum 3D7 in whole red blood cells, using parasite LDH activity as an index of growth. Test compounds present at 2uM.
The subject of experiment [2] is Plasmodium falciparum. Briefly: GSK_TCMDC: Inhibition of Plasmodium falciparum Dd2 in whole red blood cells, using parasite LDH activity as an index of growth. Test compounds present at 2uM.
In experiment [3] the test system is HepG2. The experiment can be described thus: GSK_TCMDC: Percent inhibition of human HepG2 cell line. Test compounds present at 10uM.

One may read the Inhibition as the percentage by which the read-out fell short of the control.

For the compound `CC(=O)Nc1nc(C(=O)Nc2ccc(-c3ccc(-c4nc5ccccc5[nH]4)cc3)cc2)cs1`, the Inhibition amounted to 100% in experiment [1], 53% in experiment [2] and 38% in experiment [3].
For `Br.CCCCc1ccc(CCNCCCCCCNCCc2ccc(O)c(O)c2)cc1`, in that order: 100%, 0% and 45%.
For `Cc1cccc2nc(-c3cccc(-c4ccc(NC(=O)COc5ccccc5C(N)=O)cc4)c3)[nH]c12`, in that order: 100%, 47% and 18%.
Regarding `Cc1nnc(Sc2ncnc3scc(-c4ccc(F)cc4)c23)s1`, the results for the Inhibition in experiment [1], in experiment [2] and in experiment [3] were 99%, 50% and 13%, respectively.
For `Cn1cc(C2CCN(CCCCCNC(=O)/C=C/c3ccc(Cl)c(Cl)c3)CC2)c2cc(O)ccc21`, in that order: 94%, 0% and 11%.
`CS(=O)(=O)N(c1ccccc1)c1cc(C(=O)N[C@@H](Cc2ccccc2)[C@H](O)CNC2CC2)cc(N2CCCC2=O)c1`: the Inhibition in experiment [1] was 100%; in experiment [2], 98%; in experiment [3] it was 1%.
For `O=C(Nc1cccc(-c2ccc(CN3CCCC3)cc2)c1)c1ccc(F)cc1.O=C(O)C(F)(F)F`, in that order: 92%, 9% and 23%.
Regarding `COc1ccc(CCNc2ccnc3cc(Cl)ccc23)cc1OC.Cl`, the Inhibition in experiment [1] was found to be 100%; in experiment [2], 92%; in experiment [3], 4%.
In the case of `CS(=O)(=O)NCCCNCc1cccc(-c2ccc(-c3nc4cc(C(F)(F)F)ccc4[nH]3)s2)c1.O=C(O)C(F)(F)F`, the Inhibition in experiment [1] is given as 100%; in experiment [2], 51%; in experiment [3], 11%.
For `CS(=O)(=O)c1ccc2[nH]c(-c3cc(-c4cccc(F)c4)cnc3N)nc2c1.O=C(O)C(F)(F)F`, in that order: 100%, 71% and 33%.
For `O=C(NCc1ccc(Cl)c(Cl)c1)c1cccc(C2CCCN(Cc3ccc4[nH]cnc4c3)C2)c1` (stereo not drawn), in that order: 95%, 30% and 3%.
For `Cc1cc(N[C@@H](CC(C)C)C(=O)Nc2ccccc2)nc(NCc2ccccc2C)n1.O=C(O)C(F)(F)F`, in that order: 100%, 81% and 21%.
Regarding `Cc1ccc2[nH]c(/C=C/c3cccc4cc[nH]c34)nc2c1`, the Inhibition is listed as 100% in experiment [1], 92% in experiment [2] and 9% in experiment [3].
Turning to `Cc1noc(C)c1-c1cccc(CNCc2ccc(-c3cccc(-c4nc5ccccc5[nH]4)c3)cc2)c1.O=C(O)C(F)(F)F`, the values for the Inhibition in experiment [1], in experiment [2] and in experiment [3] were 100%, 57% and 50%, respectively.
For `COc1ccc2nc(-c3ccc(C(=O)NCCCN4CCN(c5cc(Cl)ccc5OC)CC4)cc3)[nH]c2c1`, in that order: 97%, 53% and 0%.
For `COc1ccc2nccc([C@@H](O)CN3CCC(NC(=O)C(c4cc5ccccc5s4)N4CC(C)OC(C)C4)CC3)c2c1` (stereo partly drawn), in that order: 93%, 44% and 12%.
For the compound `O=C(NC(Nc1ccc([N+](=O)[O-])cc1)C(Cl)(Cl)Cl)c1ccc(Cl)cc1` (stereo not drawn), the Inhibition in experiment [1] amounted to 98%; in experiment [2] it was 94%; in experiment [3] it was 21%.
For the compound `O=S(=O)(Nc1cccc(CCN2CCC(N3CCCCC3)CC2)c1)c1ccc(Oc2ccccc2)cc1`, the Inhibition in experiment [1] was found to be 100%; in experiment [2] it was 25%; in experiment [3] it was 28%.
For `COc1ccc(C2C(C(=O)Nc3cc(C)ccc3OC)c3ccccc3C(=O)N2C)cc1` (stereo not drawn), in that order: 86%, 3% and 3%.
For `CCCCCCN(CCCCCC)CC(O)c1cc(-c2ccc(Cl)cc2)nc2c(C)cc(C)cc12` (stereo not drawn), in that order: 98%, 98% and 27%.
For `Cl.c1ccc(C(c2cccs2)N2CCN(Cc3ccc(OCCCN4CCCCC4)cc3)CC2)cc1` (stereo not drawn), in that order: 91%, 14% and 41%.
`CCOC(=O)c1ccc(NC(=O)NC2CCN(CCCCCNC(=O)/C=C/c3ccc(Cl)c(Cl)c3)C2)cc1` (stereo not drawn): the Inhibition in experiment [1] is recorded as 98%; in experiment [2], 0%; in experiment [3] it was 23%.
`COc1ccc(C2CCC(NCCCCNC(=O)c3ccc(NC(=O)c4ccc(Cl)cc4)cc3)CC2)cc1` (stereo not drawn): the Inhibition in experiment [1] was 99%; in experiment [2], 7%; in experiment [3], 23%.
For `Cc1c(Cc2ccccc2Br)cnc2nc(N)nc(N)c12.Cl`, in that order: 88%, 97% and 67%.
For `Cc1cc2nc(-c3ccc(/C=C/C(=O)NCc4ccc(Cl)c(Cl)c4)cc3)[nH]c2cc1C`, the Inhibition is reported as 98% in experiment [1], 83% in experiment [2] and 32% in experiment [3].
Consider `COc1ccc2nccc([C@@H](O)CN3CCC(NCc4nc5c([N+](=O)[O-])cccc5[nH]4)CC3)c2c1.O=C(O)C(=O)O`, for which the figures for the Inhibition in experiment [1], in experiment [2] and in experiment [3] were 100%, 84% and 13%, respectively.
For `Cc1ccc(NC(=O)NC2CCN(CCC(NC(=O)Cc3ccccc3)c3ccc(Cl)c(Cl)c3)CC2)cc1` (stereo not drawn), in that order: 100%, 2% and 16%.
For `CN1CCC(OC(=O)c2cc3cc(-c4ccccc4)ccc3n2S(=O)(=O)c2ccccc2)CC1.Cl`, in that order: 88%, 10% and 31%.
For `O=C(Cn1cc(C(F)(F)F)cc(Cl)c1=O)N1CCN(S(=O)(=O)c2ccc(Cl)cc2)CC1`, in that order: 99%, 69% and 14%.
As to `Cl.Oc1ccc2c(CNCCc3ccccc3)c(O)ccc2c1CNCCc1ccccc1`, the Inhibition in experiment [1] was determined as 99%; in experiment [2], 100%; in experiment [3], 24%.
For `O=C(NCCc1ccc(Cl)c(Cl)c1)C1CCCN(C(=O)c2ccc(O)c(-c3ccc(Cl)c(Cl)c3)c2)C1` (stereo not drawn), in that order: 96%, 65% and 0%.
